Compound activity deposited in PubChem by several laboratories.
SKN-1 inh: inhibitors of C. elegans SKN-1; C. elegans VP596 Pgst-4::GFP/RFP ratio, acrylamide-induced, 24 h; inhibition, % at 21.8 µM; 360,000 tested, 0.49% active;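 active means interference check ratio from 0.5 to 1.5 plus GFP to RFP signal ratio inhibition reaching or exceeding a fixed threshold, cut at about 30% in these data, passing the limit was not always enough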
NadD block: NadD (S. aureus) enzyme inhibition; purified NadD enzyme, colorimetric absorbance read-out; inhibition, % at 20 µM; 360,000 tested, 0.78% active; AID 602399; in the data active means inhibition above about 26%
esBAF inh: inhibitors of esBAF chromatin remodeling in mouse ES cells | Bmi1-luciferase knock-in reporter, 24 h; 100% = twice the neutral-well signal | reporter increase, % at 12.5 µM | 350,000 tested, 2% active; in the data active means activation above about 40%; inconclusive means no clear call, values can overlap the other calls;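 further: a rise in the Bmi1 reporter signal indicates esBAF inhibition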
Vif inh: inhibitors of HIV Vif; HEK293T cells, Vif self-association by quenched fluorescence, imaging, 24 h; inhibition, % at 7.49 µM; 340,000 tested, 0.35% active; in the data active means inhibition above about 50%, passing the limit was not always enough; inconclusive means no clear call, values can overlap the other calls; inactive means below about 31%
SMARCA2 act: activators of SMARCA2 function | 370,000 tested, 1% active | MG213 cells, MMTV-luciferase reporter, dexamethasone, overnight | activation, % at 9.1 µM; in the data active means activation above about 7.8%
GRIN3A LBD mod: modulators (binders) of human NR3A ligand-binding domain; NR3A LBD differential scanning fluorimetry, Tm shift; 0% = protein alone, 100% = glycine-bound protein; Tm shift relative to glycine control, % at 25 µM; 340,000 tested, 2.5% active;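 active means melting temperature shift of at least 10% of the positive control shift, at one fixed dose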
Numbers stand for hits; ! = not confirmed by another sample. Hits are enriched below; roughly 5.2% of the tested compounds scored in any of these assays.

How did Cc1nc2c(o1)CCc1ccccc1C2N1CCN(C)CC1 (stereo not given) do in these assays?
SKN-1 inh: inactive; NadD block: inactive; esBAF inh: inactive; Vif inh: inactive; SMARCA2 act: inactive; GRIN3A LBD mod: 13!

Results for CC(C)NC(=O)N(C)C[C@@H]1Oc2ccc(NS(=O)(=O)c3cn(C)cn3)cc2C(=O)N([C@@H](C)CO)C[C@H]1C ?
esBAF inh: inactive

Results for COc1ccc(C#Cc2ccc3c(c2)c(=O)c2ccccc2n3C)cc1 ?
SKN-1 inh: inactive; NadD block: inactive; esBAF inh: inactive; Vif inh: inactive; SMARCA2 act: inactive; GRIN3A LBD mod: 12

Results for Cc1cc(C)c2c(c1)NC(c1cc3c(cc1Br)OCO3)C1CC=CC21 (stereo not given) ?
SKN-1 inh: inactive; NadD block: 37; Vif inh: inactive; SMARCA2 act: inactive; GRIN3A LBD mod: inactive

What do the screens show for `O=C(COc1ccc(S(=O)(=O)N2CCOCC2)cc1Cl)NCCN1CCOCC1`?
SKN-1 inh: inactive; NadD block: inactive; esBAF inh: inactive; Vif inh: inactive; SMARCA2 act: inactive; GRIN3A LBD mod: inactive

Results for C/C=C/c1ccc2c(c1)O[C@H](CN(C)C(C)=O)[C@@H](C)CN([C@@H](C)CO)S2(=O)=O ?
esBAF inh: inactive

How did COC(=O)N(C)C[C@@H]1OCc2ccccc2-c2ccccc2C(=O)N([C@@H](C)CO)C[C@H]1C do in these assays?
esBAF inh: inactive

What do the screens show for `O=C(Cc1ccccn1)N[C@H]1CC[C@H](CC(=O)N2CCCCC2)O[C@@H]1CO`?
esBAF inh: inactive

Results for Fc1ccccc1/C=N/n1cc(-c2ccccc2)[nH]c1=S ?
SKN-1 inh: inactive; NadD block: inactive; esBAF inh: 54; Vif inh: inactive; SMARCA2 act: inactive; GRIN3A LBD mod: inactive

Results for O=C(NCc1nc2ccccc2[nH]1)C1=C[C@H](C2CCCCC2)C[C@H](OCc2ccc(CO)cc2)O1 ?
SKN-1 inh: 39; NadD block: inactive; esBAF inh: inactive; Vif inh: inactive; SMARCA2 act: inactive; GRIN3A LBD mod: inactive

Results for CCCCCCOc1ccc(NC(=O)CC2C(=O)N(CC)C(=S)N2Cc2ccco2)cc1 (stereo not given) ?
SKN-1 inh: inactive; NadD block: inactive; Vif inh: inactive; SMARCA2 act: inactive; GRIN3A LBD mod: 16.3

What do the screens show for `N#C/C(=C\c1ccc(OC(=O)c2ccc(Cl)s2)cc1)c1nc2ccccc2[nH]1`?
SKN-1 inh: inactive; NadD block: inactive; Vif inh: inactive; SMARCA2 act: inactive; GRIN3A LBD mod: inactive

What do the screens show for `CO[C@@H]1CN(C)C(=O)c2cc(NC(=O)Nc3cccc(F)c3)ccc2OC[C@@H](C)N(C(=O)Nc2c(C)noc2C)C[C@H]1C`?
esBAF inh: inactive

How did CN1C(=O)N(c2ccccc2)C(Nc2nncs2)C1(C)C (stereo not given) do in these assays?
SKN-1 inh: 38; NadD block: inactive; esBAF inh: inactive; Vif inh: inactive; SMARCA2 act: inactive; GRIN3A LBD mod: inactive

What do the screens show for `Cc1ccc(-n2c(SCC(=O)NCc3ccco3)nc3c(sc4ccccc43)c2=O)cc1`?
SKN-1 inh: inactive; NadD block: inactive; Vif inh: inactive; SMARCA2 act: inactive; GRIN3A LBD mod: 10.2

Results for Cc1noc(C)c1S(=O)(=O)Nc1cccc2c1O[C@H](CN(C)S(=O)(=O)c1ccccc1)[C@H](C)CN([C@H](C)CO)C2=O ?
esBAF inh: inactive

How did C[C@@H]1CCCCO[C@@H](CN(C)S(C)(=O)=O)[C@H](C)CN([C@@H](C)CO)C(=O)c2cc(NS(=O)(=O)c3ccccc3)ccc2O1 do in these assays?
esBAF inh: inactive

Results for C/C(=N\NC(=O)c1ccccc1O)c1ccc(NC(=O)c2ccccc2)cc1 ?
SKN-1 inh: inactive; NadD block: inactive; Vif inh: inactive; SMARCA2 act: inactive; GRIN3A LBD mod: 11.5

Results for CC1CCCCC1NC(=O)C1CCN(S(=O)(=O)N2CCC3(CC2)OCCO3)CC1 (stereo not given) ?
SKN-1 inh: inactive; NadD block: inactive; esBAF inh: inactive; Vif inh: inactive; SMARCA2 act: inactive; GRIN3A LBD mod: inactive

Results for CCOC(=O)c1sc(=NC(=O)c2ccccc2)n(C)c1C ?
SKN-1 inh: inactive; NadD block: inactive; esBAF inh: 71; Vif inh: inactive; SMARCA2 act: inactive; GRIN3A LBD mod: inactive

How did COc1cc(NC(=O)c2onc(C)c2Cl)c(OC)cc1Cl do in these assays?
SKN-1 inh: inactive; NadD block: inactive; esBAF inh: inactive; Vif inh: inactive; SMARCA2 act: 7.9; GRIN3A LBD mod: inactive

What do the screens show for `O=C(c1cccnc1)N1C[C@@H]2[C@H](c3ccccc31)[C@@H](CO)N2C(=O)Nc1ccccc1F`?
esBAF inh: inactive

How did Cc1ccc(Cc2c(-c3ccc(F)cc3)nc3ccc(Cl)cn23)cc1 do in these assays?
SKN-1 inh: inactive; NadD block: inactive; esBAF inh: inactive; Vif inh: inactive; SMARCA2 act: inactive

What do the screens show for `CN1c2ccccc2C(O)=C(C(=S)Nc2ccc(F)c(Cl)c2)S1(=O)=O`?
SKN-1 inh: inactive; NadD block: inactive; esBAF inh: inactive; Vif inh: inactive; SMARCA2 act: inactive; GRIN3A LBD mod: 26.7

How did CCCCCOC(=O)Nc1ccc(S(=O)(=O)Nc2cccc([N+](=O)[O-])c2)cc1 do in these assays?
SKN-1 inh: inactive; NadD block: inactive; Vif inh: inactive; SMARCA2 act: inactive; GRIN3A LBD mod: 28

Results for C[C@@H]1CCCCO[C@@H](CN(C)C(=O)CCC(F)(F)F)[C@H](C)CN([C@@H](C)CO)C(=O)c2cc(NC(=O)c3ccccc3)ccc2O1 ?
esBAF inh: inactive

How did C[C@H]1CCCCO[C@@H](CN(C)S(=O)(=O)c2ccccc2)[C@@H](C)CN([C@@H](C)CO)C(=O)c2cc(NC(=O)NC3CCCCC3)ccc2O1 do in these assays?
esBAF inh: inactive

How did O=C(Nc1ccc([N+](=O)[O-])cc1Cl)c1cccc([N+](=O)[O-])c1 do in these assays?
SKN-1 inh: inactive; NadD block: inactive; esBAF inh: inactive; SMARCA2 act: inactive

What do the screens show for `CCCCN(CC)CCCNC(=S)Nc1ccc2nc(N3CCN(C)CC3)cc(C)c2c1`?
SKN-1 inh: inactive; NadD block: inactive; Vif inh: inactive; SMARCA2 act: inactive; GRIN3A LBD mod: inactive

Results for CCC(=O)N(C)C[C@H]1Oc2ncc(Br)cc2C(=O)N([C@@H](C)CO)C[C@H]1C ?
esBAF inh: inactive

Results for COC(=O)c1ccc(N2C(=O)CC(N3CCOCC3)C2=O)cc1 (stereo not given) ?
SKN-1 inh: inactive; NadD block: inactive; esBAF inh: inactive; SMARCA2 act: inactive; GRIN3A LBD mod: inactive

Results for C[C@@H]1CN([C@@H](C)CO)C(=O)Cc2cc(NC(=O)Cc3cn(C)c4ccccc34)ccc2O[C@H]1CN(C)CC1CCCCC1 ?
esBAF inh: inactive

Results for CNC(=O)C[C@H]1CC[C@H]2[C@H](COc3ccc(NC(=O)c4cccs4)cc3C(=O)N2C)O1 ?
esBAF inh: inactive

Results for Cc1ccc(Cn2nnc3c(=O)[nH]c(C4CCN(S(=O)(=O)c5ccc(F)cc5)CC4)nc32)cc1 ?
SKN-1 inh: inactive; NadD block: inactive; Vif inh: inactive; SMARCA2 act: inactive; GRIN3A LBD mod: inactive
